Experimental data from article PMC7862700, “An all-to-all approach to the identification of sequence-specific readers for epigenetic DNA modifications on cytosine”.

What was measured:
Test in all cases: DAPPL (digital affinity profiling via proximity ligation, sequencing); 10 mM Tris-HCl pH 7.5, 50 mM NaCl, 1 mM DTT, 4% glycerol, room temperature, 30 min; GST-TFs on glutathione beads, 16-mer random dsDNA library, 0.1% formaldehyde crosslink after washing; high values mean tight binding
Conditions in all cases: protein: recombinant; tags: N-terminal GST; dsDNA, one strand shown
FLI1 = target: T1, FLI1 (Homo sapiens, UniProt Q01543 1-452)
T1 sequence: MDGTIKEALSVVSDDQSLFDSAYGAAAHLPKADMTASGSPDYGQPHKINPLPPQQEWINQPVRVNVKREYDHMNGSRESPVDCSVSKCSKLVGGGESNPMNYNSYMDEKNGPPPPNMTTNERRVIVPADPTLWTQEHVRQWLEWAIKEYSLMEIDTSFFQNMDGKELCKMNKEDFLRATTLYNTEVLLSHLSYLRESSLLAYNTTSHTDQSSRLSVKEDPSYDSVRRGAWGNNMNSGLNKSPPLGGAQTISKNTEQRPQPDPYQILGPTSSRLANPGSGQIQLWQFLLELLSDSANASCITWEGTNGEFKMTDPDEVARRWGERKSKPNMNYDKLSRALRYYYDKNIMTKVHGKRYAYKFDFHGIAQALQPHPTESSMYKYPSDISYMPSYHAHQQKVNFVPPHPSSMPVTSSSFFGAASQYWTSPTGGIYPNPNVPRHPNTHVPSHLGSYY
Outline: (§1)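 Yeast served to express human transcription factors as GST fusions, which were then captured on glutathione beads and labelled with DNA barcodes. Pooled with a tag-only sample, they were incubated with 200 nmole of a 16-mer random double-stranded DNA library for 30 min at room temperature in Tris/NaCl/DTT/glycerol buffer, washed, crosslinked with 0.1% formaldehyde, ligated by proximity, amplified by PCR and sequenced. Dividing each hexamer's read frequency for a factor by its frequency for the tag-only sample gives the binding signal.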

GABPA = target: T2, GABPA (Homo sapiens, UniProt Q06546 1-454)
T2 sequence: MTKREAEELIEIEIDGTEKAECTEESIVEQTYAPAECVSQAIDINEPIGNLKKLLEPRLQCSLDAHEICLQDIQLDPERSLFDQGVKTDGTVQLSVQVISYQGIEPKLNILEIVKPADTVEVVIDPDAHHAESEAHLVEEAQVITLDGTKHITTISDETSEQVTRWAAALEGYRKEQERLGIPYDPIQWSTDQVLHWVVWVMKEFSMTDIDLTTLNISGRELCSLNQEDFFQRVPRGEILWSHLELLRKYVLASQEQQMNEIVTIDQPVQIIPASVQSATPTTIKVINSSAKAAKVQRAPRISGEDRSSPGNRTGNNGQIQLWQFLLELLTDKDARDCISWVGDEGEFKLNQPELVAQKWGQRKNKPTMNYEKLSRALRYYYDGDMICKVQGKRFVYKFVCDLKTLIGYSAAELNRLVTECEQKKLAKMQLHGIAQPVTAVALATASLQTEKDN
Outline: as §1

ELF1 = ELF1 (Homo sapiens, UniProt P32519 1-619)
Chain of ELF1 (P32519 whole entry): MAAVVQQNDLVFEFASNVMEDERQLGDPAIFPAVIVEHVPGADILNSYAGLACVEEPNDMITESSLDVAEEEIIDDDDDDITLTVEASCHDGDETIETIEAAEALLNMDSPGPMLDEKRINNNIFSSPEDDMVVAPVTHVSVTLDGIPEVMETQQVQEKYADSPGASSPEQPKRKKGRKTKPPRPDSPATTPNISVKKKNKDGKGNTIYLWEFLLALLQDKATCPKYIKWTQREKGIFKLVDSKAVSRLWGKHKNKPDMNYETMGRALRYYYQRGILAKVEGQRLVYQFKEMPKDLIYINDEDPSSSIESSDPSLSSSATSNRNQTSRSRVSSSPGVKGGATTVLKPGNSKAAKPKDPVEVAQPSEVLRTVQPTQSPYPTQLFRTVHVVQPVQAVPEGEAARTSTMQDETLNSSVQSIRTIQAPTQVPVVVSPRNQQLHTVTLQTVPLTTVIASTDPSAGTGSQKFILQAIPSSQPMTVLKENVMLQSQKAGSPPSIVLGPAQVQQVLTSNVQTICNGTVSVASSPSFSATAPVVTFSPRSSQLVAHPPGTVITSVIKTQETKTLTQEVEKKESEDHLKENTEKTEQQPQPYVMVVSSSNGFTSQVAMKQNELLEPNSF
Outline: as §1

SPIB = SPIB (Homo sapiens, UniProt Q01892 1-262)
Chain of SPIB (Q01892 whole entry): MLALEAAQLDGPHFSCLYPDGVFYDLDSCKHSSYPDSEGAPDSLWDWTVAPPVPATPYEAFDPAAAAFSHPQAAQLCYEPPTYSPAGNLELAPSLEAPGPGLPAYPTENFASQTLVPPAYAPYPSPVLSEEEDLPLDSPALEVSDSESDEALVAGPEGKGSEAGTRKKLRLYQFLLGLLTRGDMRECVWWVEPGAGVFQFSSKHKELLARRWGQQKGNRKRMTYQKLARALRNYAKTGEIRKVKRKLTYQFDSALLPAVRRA
Outline: as §1

ELK3 = target: T3, ELK3 (Homo sapiens, UniProt P41970 1-407)
T3 sequence: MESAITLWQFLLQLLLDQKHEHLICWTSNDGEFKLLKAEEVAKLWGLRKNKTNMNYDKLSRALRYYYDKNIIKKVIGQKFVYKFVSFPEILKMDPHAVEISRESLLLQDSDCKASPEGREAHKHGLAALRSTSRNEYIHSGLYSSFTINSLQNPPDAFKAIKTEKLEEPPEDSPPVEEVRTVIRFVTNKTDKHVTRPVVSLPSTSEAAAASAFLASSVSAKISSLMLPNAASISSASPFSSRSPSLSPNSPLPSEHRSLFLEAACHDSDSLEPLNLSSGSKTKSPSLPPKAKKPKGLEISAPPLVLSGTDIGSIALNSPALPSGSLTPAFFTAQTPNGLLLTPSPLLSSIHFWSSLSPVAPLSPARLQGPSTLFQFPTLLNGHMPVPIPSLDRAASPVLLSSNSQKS
Outline: as §1

SPIC = target: T4, SPIC (Homo sapiens, UniProt Q8N5J4 1-248)
T4 sequence: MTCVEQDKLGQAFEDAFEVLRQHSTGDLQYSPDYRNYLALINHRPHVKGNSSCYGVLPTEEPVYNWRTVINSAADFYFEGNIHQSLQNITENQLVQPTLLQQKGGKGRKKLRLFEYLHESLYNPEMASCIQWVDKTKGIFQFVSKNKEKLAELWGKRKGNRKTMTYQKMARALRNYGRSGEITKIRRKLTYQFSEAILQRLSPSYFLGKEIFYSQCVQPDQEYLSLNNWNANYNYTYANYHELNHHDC
Outline: as §1

ETV2 = target: T5, ETV2 (Homo sapiens, UniProt O00321 1-342)
T5 sequence: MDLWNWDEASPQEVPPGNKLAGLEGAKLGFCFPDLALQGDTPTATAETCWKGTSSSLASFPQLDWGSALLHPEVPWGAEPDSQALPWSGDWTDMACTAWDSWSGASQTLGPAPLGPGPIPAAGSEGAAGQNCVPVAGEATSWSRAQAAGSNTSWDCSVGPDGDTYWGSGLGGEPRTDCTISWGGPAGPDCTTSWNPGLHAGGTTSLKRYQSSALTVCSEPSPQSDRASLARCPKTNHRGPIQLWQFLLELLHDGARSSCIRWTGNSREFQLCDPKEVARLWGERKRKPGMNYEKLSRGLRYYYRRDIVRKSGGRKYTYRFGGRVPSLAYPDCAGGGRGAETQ
Outline: as §1

ETV1 = ETV1 (Homo sapiens, UniProt P50549 1-477)
Chain of ETV1 (P50549 whole entry): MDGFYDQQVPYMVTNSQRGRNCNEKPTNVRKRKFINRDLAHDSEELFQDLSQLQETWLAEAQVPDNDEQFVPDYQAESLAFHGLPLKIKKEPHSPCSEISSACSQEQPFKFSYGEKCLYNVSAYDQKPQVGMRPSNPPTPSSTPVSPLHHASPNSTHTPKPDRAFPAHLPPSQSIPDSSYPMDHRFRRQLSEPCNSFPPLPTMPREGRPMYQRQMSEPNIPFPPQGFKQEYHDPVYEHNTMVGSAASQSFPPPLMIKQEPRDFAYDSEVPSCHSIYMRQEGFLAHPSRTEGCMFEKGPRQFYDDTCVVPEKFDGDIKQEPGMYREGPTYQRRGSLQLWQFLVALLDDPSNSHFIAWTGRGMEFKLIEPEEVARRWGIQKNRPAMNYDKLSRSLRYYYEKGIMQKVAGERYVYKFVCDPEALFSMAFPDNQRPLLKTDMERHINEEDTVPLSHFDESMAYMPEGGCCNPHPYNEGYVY
Outline: as §1

ERF = target: T6, ERF (Homo sapiens, UniProt P50548 1-548)
T6 sequence: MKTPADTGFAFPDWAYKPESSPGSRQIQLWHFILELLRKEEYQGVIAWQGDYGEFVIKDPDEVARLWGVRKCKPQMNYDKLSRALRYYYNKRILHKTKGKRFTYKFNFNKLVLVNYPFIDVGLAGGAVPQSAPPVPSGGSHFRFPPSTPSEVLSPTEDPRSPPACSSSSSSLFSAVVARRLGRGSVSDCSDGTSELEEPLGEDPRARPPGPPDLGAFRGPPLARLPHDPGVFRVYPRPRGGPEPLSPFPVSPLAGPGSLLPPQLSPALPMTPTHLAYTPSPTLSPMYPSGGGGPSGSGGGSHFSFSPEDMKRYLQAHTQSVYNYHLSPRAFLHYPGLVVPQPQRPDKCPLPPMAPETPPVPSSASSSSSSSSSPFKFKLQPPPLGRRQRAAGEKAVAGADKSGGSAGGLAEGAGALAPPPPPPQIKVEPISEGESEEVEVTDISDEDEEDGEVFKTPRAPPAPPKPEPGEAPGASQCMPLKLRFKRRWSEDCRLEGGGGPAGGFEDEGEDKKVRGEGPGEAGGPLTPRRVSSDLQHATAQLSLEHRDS
Outline: as §1

ETV3L = target: T7, ETV3L (Homo sapiens, UniProt Q6ZN32 1-361)
T7 sequence: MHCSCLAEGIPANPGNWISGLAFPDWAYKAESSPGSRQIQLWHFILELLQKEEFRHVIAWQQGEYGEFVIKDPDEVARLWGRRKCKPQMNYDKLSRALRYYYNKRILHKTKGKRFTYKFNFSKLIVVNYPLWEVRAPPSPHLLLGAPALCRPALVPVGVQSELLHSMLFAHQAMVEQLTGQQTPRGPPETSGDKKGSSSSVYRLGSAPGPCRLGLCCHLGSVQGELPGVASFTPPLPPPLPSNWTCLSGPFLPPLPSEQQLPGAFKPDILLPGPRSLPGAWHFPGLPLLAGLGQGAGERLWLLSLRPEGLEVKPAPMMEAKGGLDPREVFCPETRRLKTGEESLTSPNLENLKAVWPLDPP
Outline: as §1

ETS2 = target: T8, ETS2 (Homo sapiens, UniProt P15036 1-469)
T8 sequence: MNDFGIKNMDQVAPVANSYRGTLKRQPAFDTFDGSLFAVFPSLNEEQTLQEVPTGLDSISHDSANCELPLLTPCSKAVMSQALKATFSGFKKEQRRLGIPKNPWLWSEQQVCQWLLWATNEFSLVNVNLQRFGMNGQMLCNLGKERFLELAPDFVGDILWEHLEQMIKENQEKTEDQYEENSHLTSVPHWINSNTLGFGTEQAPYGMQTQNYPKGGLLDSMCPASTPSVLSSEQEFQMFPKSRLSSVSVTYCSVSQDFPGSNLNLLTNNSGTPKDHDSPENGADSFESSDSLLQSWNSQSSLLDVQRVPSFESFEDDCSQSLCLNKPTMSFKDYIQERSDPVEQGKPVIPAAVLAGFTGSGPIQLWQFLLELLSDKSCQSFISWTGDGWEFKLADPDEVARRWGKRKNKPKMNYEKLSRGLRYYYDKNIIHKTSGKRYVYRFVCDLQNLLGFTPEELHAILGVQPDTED
Outline: as §1

ETV3 = target: T9, ETV3 (Homo sapiens, UniProt P41162-2 1-143)
T9 sequence: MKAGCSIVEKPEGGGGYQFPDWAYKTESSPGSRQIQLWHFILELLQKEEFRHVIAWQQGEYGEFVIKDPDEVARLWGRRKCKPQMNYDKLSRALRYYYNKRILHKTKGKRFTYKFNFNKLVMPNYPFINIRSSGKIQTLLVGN
Outline: as §1

ETV6 = ETV6 (Homo sapiens, UniProt P41212 1-452)
Chain of ETV6 (P41212 whole entry): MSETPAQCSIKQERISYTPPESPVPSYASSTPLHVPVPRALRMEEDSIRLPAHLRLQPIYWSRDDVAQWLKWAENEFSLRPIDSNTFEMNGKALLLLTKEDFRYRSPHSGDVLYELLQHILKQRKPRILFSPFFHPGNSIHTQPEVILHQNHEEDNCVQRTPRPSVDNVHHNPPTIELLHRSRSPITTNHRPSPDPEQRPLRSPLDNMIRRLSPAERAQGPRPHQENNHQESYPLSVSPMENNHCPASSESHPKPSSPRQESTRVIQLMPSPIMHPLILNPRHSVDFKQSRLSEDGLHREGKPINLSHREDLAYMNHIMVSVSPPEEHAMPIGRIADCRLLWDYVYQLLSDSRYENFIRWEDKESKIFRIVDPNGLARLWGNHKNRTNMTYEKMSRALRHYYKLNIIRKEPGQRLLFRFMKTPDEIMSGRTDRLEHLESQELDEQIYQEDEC
Outline: as §1

GATCAA
binding signal (FLI1): 1.01 fold enrichment (6-mer frequency, TF over GST control) | binding signal (GABPA): 1.16 fold enrichment (6-mer frequency, TF over GST control) | binding signal (ELF1): 1.04 fold enrichment (6-mer frequency, TF over GST control) | binding signal (SPIB): 1.03 fold enrichment (6-mer frequency, TF over GST control) | binding signal (ELK3): 1.09 fold enrichment (6-mer frequency, TF over GST control) | binding signal (SPIC): 1.05 fold enrichment (6-mer frequency, TF over GST control) | binding signal (ETV2): 1.19 fold enrichment (6-mer frequency, TF over GST control) | binding signal (ETV1): 1.04 fold enrichment (6-mer frequency, TF over GST control) | binding signal (ERF): 1.02 fold enrichment (6-mer frequency, TF over GST control) | binding signal (ETV3L): 1.1 fold enrichment (6-mer frequency, TF over GST control) | binding signal (ETS2): 1.04 fold enrichment (6-mer frequency, TF over GST control) | binding signal (ETV3): 1.01 fold enrichment (6-mer frequency, TF over GST control) | binding signal (ETV6): 1.07 fold enrichment (6-mer frequency, TF over GST control)
